The text below walks through data of PubChem BioAssay AID1159580 (chemical genetic matrix, 2015).

Hit rate of the full screen: of about 5,500 compounds, about 2,000 (36%) were called active. Inconclusive results (about 18%) are left out. Some of the results follow. A number with no mark means an inactive call. Cut-off read from the data, not from the text of the source: active = normalized growth mostly below about 0.91 (no sharp cut-off); inconclusive = no clear call, values can overlap the other calls; inactive = mostly above about 0.92.

The assay can be described thus: chemical genetic growth profiling, strain panel (AID 1159580).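 Note: tested at 20 µM; growth read once vehicle control cultures reached saturation at 30 °C; 1 = growth at the plate median or of vehicle wells.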 The following applies: S. cerevisiae deletion strains, growth OD.

On to `CCC1(O)C(=O)OCc2c1cc1n(c2=O)Cc2cc3ccccc3nc2-1` (stereo unspecified), for which the normalized growth is 0.872 (active) (locus YAL013W, strain DEP1, stronger effect = lower value); 0.953 (locus YAL040C, strain CLN3, stronger effect = lower value); 0.977 (locus YCL061C, strain MRC1 (second series), stronger effect = lower value); 0.724 (active) (locus YDR363W, strain ESC2, stronger effect = lower value); 0.971 (locus YER002W, strain NOP16, stronger effect = lower value); 1.01 (locus YGR078C, strain PAC10, stronger effect = lower value). Also, the normalized growth is, setting by setting: (locus YGR229C, strain SMI1, stronger effect = lower value) 0.672 (active); (locus YMR263W, strain SAP30, stronger effect = lower value) 0.98; (locus YMR307W, strain GAS1, stronger effect = lower value) 0.904 (active); (locus YNL128W, strain TEP1, stronger effect = lower value) 0.906; (locus YNL175C, strain NOP13, stronger effect = lower value) 0.998; (locus YNL197C, strain WHI3, stronger effect = lower value) 0.976. The normalized growth runs as follows: (locus YNL224C, strain SQS1, stronger effect = lower value) 0.897 (active); (locus YNL322C, strain KRE1, stronger effect = lower value) 0.971; (locus YOR083W, strain WHI5 (second series), stronger effect = lower value) 0.867 (active); (locus YPL241C, strain CIN2, stronger effect = lower value) 0.984.
